# Active and inactive are the calls of the source. Unless noted, the rule behind the calls is not given here.
# Assays:
# [1] = system: Wnt5a (protein binding on small-molecule microarray); assay: small molecules binding Wnt5a protein – biophysical, small-molecule microarray, 635/667 nm fluorescence, primary screen (AID 1142); conditions: 635 nm fluorescence, higher = more signal;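 note: fluorescence read at 667 nm with signal to noise per printed feature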
# [2] = ATP-based viability of Huh7 replicon cells – cell-based, CellTiter-Glo luminescence, basal, 48 h, cytotoxicity control for HCV replication inhibitor project, primary screen (AID 1143); conditions: higher = more signal, called active from +8 up or from −8 down;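 note: Huh7 hepatoma cells carrying a hepatitis C replication reporter with no stimulus; test concentration not given here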
# [3] = Pseudomonas biofilm growth suppression – PAO1 strain, BacTiter-Glo luminescence, LB-PBS, primary screen (AID 1144); conditions: P. aeruginosa PAO1 biofilm, 12 h, higher = more signal
# [4] = basal CRE-LacZ reporter activity in PC12 – cell-based, unstimulated, primary screen (AID 1145); conditions: no forskolin, luminescence, 4.5 h, higher = more signal, called active from +8 up or from −8 down
# [5] = forskolin-driven CRE-LacZ activity in PC12 – cell-based, CRE-LacZ reporter, forskolin-stimulated, primary screen (AID 1146); conditions: luminescence, 4.5 h, higher = more signal, called active from +8 up or from −8 down;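 note: PC12 cells with 6xCRE LacZ reporter stimulated by forskolin 10 µM; beta-galactosidase reporter signal reflecting CREB driven transcription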
# [6] = biological target: Streptavidin (Streptomyces avidinii) (UniProt P22629); assay: compounds binding control protein streptavidin – biophysical, small-molecule microarray, 635/667 nm fluorescence, artefact control for SMM compound annotation, primary screen (AID 1147); conditions: higher = more signal;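 note: signal reflects streptavidin binding to arrayed compounds as a control protein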
# [7] = probe aInhba binding on compound microarray – biochemical, small-molecule microarray, 635/667 nm fluorescence, primary screen (AID 1148); conditions: higher = more signal;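 note: score merges 667nm spot fluorescence with signal-to-noise for antibody binding to printed compounds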
# Torsin-1A (Homo sapiens) [8] = biological target: Torsin-1A (Homo sapiens) (UniProt O14656); assay: TOR1A wild-type binding on microarray – cell lysate, small-molecule microarray, lysate, 635/667 nm, primary screen (AID 1149); conditions: COS7 hTOR1A-WT lysate, 635 nm fluorescence, higher = more signal
# Torsin-1A (Homo sapiens) [9] = biological target: Torsin-1A (Homo sapiens) (UniProt O14656); assay: torsin A mutant lysate binding on microarrays – cell lysate, small-molecule microarray, COS7 lysate, 635/667 nm fluorescence, primary screen (AID 1150); conditions: COS7 hTOR1A mutant lysate, 635 nm fluorescence, higher = more signal;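 note: score pools 667 nm emission and signal to noise measuring lysate protein binding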
# [10] = system: Sonic hedgehog protein (Shh); assay: Sonic hedgehog microarray binding compounds – biochemical, small-molecule microarray, 635/667 nm fluorescence, primary screen (AID 1151); conditions: 635 nm fluorescence, higher = more signal;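 note: Shh protein binding to compounds spotted on small-molecule microarray slides; score combines spot fluorescence intensity with signal-to-noise across triplicate slides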
# [11] = optical density shifts of acrAB sulA E. coli – strain DRC41, OD650, 48 h, E. coli filamentation inducer project, primary screen (AID 1152); conditions: higher = more signal, called active from +8 up or from −8 down;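 note: E. coli MC1000 strain DRC41 lacking acrAB efflux pump and sulA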
# [12] = probe aLefty1 binding on compound microarray – biochemical, small-molecule microarray, 635/667 nm fluorescence, primary screen (AID 1153); conditions: higher = more signal;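 note: score merges spot fluorescence with signal-to-noise ratio from the scanned slide images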
# [13] = plasmodial surface anion channel blockers, osmotic lysis – cell-based, P. falciparum Indochina, OD700, 1 h, primary screen (AID 1154); conditions: P. falciparum Indochina infected RBC osmotic lysis, higher = more signal, called active from +8 up or from −8 down
# [14] = plasmodial surface anion channel blockers, osmotic lysis – cell-based, P. falciparum Indochina, OD700, 2 h, primary screen (AID 1155);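 note: lysis reports solute entry through the parasite surface anion channel PSAC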; conditions: P. falciparum Indochina infected erythrocytes, higher = more signal, called active from +8 up or from −8 down
# [15] = changes in parasitized red cell lysis, either direction – P. falciparum Indochina, OD700, 3 h, PSAC antagonist project, primary screen (AID 1156); conditions: P. falciparum-infected erythrocytes, osmotic lysis, higher = more signal, called active from +8 up or from −8 down
# [16] = plasmodial surface anion channel blockers, osmotic lysis – cell-based, P. falciparum Indochina, OD700, 18 h, primary screen (AID 1157); conditions: P. falciparum Indochina infected erythrocytes, osmotic lysis OD700, 18 h; higher = more signal, called active from +8 up or from −8 down
# [17] = S6 kinase pathway phospho-S6 level changes – cell-based, A549, cytoblot, luminescence, serum-stimulated, primary screen (AID 1158); conditions: 5 h, higher = more signal;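 note: serum-stimulated A549 lung adenocarcinoma cells; signal is phosphorylated S6 detected by cytoblot immunostaining with HRP secondary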
# [18] = biological target: NADPH oxidase 2 (Homo sapiens) (UniProt P04839); assay: compounds shifting NOX2 Amplex Red fluorescence – cell-based, HEK293-NOX2, PMA-stimulated, NOX inhibitor project, primary screen (AID 1159); conditions: 45 min, higher = more signal, called active from +8 up or from −8 down; note: test concentration not given here
# [19] = biological target: NADPH oxidase 4 (Homo sapiens) (UniProt Q9NPH5); assay: compounds shifting NOX4 Amplex Red fluorescence – cell-based, HEK293-NOX4, tetracycline-induced, NOX inhibitor project, primary screen (AID 1160); conditions: HEK293-NOX4, Amplex Red H2O2 fluorescence, 45 min; higher = more signal, called active from +8 up or from −8 down
# [20] = biological target: NADPH oxidase 5 (Homo sapiens) (UniProt Q96PH1); assay: compounds shifting NOX5 Amplex Red fluorescence – cell-based, HEK293-NOX5, NOX inhibitor project, primary screen (AID 1161); conditions: HEK293-NOX5, ionomycin, 45 min, higher = more signal
# Chain of NADPH oxidase 5 (Homo sapiens) (Q96PH1 whole entry, looked up): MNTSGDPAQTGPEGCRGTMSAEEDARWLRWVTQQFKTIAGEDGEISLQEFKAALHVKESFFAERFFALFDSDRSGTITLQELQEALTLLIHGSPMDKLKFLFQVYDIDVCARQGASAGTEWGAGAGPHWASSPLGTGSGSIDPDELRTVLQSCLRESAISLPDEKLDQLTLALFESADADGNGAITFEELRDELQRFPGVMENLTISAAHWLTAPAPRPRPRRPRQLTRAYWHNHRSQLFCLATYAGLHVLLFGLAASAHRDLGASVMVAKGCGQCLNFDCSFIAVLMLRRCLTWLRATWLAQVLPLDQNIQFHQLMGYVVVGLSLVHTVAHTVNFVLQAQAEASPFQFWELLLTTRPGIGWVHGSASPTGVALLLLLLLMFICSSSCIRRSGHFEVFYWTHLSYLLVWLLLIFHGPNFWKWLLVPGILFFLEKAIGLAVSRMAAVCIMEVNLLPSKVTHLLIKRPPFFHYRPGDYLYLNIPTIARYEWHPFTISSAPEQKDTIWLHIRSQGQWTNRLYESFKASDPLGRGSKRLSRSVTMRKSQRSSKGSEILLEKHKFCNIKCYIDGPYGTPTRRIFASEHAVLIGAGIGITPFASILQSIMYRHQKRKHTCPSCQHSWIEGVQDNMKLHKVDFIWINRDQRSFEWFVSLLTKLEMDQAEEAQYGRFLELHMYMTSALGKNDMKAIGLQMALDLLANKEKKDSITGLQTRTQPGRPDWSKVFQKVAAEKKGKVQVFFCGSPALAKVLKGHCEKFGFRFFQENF
# Chain of NADPH oxidase 2 (Homo sapiens) (P04839 whole entry, looked up): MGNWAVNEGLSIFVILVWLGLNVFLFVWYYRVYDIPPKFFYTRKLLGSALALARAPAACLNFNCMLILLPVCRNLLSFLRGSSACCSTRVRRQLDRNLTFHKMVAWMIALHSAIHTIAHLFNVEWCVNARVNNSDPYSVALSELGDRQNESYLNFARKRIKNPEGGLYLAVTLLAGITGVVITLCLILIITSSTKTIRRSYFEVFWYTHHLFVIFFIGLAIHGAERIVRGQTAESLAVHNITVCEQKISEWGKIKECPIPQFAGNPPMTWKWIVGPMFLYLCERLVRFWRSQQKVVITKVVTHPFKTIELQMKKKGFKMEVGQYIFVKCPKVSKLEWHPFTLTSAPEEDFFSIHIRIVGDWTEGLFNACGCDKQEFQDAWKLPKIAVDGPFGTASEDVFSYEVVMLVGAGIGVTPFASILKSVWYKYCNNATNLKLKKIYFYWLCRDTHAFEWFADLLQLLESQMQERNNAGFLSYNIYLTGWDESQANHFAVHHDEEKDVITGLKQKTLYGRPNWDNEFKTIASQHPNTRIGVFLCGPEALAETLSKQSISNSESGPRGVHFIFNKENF
# Chain of Torsin-1A (Homo sapiens) (O14656 whole entry, looked up): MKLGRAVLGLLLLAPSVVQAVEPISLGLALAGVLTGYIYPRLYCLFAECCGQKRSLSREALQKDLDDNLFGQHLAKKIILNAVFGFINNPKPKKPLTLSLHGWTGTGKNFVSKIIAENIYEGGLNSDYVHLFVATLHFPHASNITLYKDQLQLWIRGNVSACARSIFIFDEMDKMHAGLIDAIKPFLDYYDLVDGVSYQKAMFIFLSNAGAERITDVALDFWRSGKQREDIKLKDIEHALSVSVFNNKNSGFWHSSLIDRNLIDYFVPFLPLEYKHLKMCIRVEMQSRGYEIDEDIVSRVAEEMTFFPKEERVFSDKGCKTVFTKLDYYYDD
# Chain of Streptavidin (Streptomyces avidinii) (P22629 whole entry, looked up): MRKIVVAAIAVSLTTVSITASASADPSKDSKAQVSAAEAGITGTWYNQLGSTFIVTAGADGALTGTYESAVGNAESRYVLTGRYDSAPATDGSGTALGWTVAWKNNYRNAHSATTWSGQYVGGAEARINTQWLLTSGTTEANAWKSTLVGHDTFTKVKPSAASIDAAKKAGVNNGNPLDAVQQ
# Chain of NADPH oxidase 4 (Homo sapiens) (Q9NPH5 whole entry, looked up): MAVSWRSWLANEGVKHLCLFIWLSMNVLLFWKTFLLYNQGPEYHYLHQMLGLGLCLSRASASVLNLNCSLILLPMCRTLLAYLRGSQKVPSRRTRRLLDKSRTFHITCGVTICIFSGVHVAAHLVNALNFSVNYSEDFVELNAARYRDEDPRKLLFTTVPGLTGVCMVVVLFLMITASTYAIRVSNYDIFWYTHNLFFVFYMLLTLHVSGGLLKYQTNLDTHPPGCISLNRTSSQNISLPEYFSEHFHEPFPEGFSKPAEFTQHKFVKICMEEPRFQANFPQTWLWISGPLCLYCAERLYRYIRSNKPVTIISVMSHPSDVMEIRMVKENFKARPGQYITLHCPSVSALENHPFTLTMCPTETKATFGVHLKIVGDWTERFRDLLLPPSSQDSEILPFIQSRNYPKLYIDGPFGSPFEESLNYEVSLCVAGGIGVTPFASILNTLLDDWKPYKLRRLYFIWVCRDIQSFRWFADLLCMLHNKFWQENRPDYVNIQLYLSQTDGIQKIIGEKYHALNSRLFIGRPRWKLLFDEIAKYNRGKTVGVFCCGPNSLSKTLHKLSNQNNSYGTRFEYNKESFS
SMILES,composite z-score [1],z-score [2],z-score [3],z-score [4],z-score [5],composite z-score [6],composite z-score [7],composite z-score (Torsin-1A (Homo sapiens) [8]),composite z-score (Torsin-1A (Homo sapiens) [9]),composite z-score [10],z-score [11],composite z-score [12],z-score [13],z-score [14],z-score [15],z-score [16],z-score [17],z-score [18],z-score [19],z-score [20]
COC(=O)[C@H](C)NC(=O)CCC1CC(OC(=O)NCc2cccc3ccccc23)CC2(CCCC(COC(=O)NCCc3ccccc3OC)O2)O1 (stereo not given in full),0.259,-0.701 (inactive),0.326 (inactive),0.556 (inactive),0.684 (inactive),0.759,-0.0361,0.475,0.406,0.963,-0.731 (inactive),-0.193,7.29 (inactive),1.37 (inactive),-0.148 (inactive),0.494 (inactive),-0.353,-0.49 (inactive),0.357 (inactive),0.512
CC(C)=NOC(C)CN1CCCc2nc(C)c(C)cc21 (stereo not given),0.299,0.431 (inactive),-0.905 (inactive),0.0757 (inactive),-0.263 (inactive),-0.0623,0.0074,0.111,0.386,1.35,-0.477 (inactive),-0.012,0.421 (inactive),0.774 (inactive),0.175 (inactive),0.539 (inactive),-0.558,-0.369 (inactive),-0.141 (inactive),-0.281
CO[C@H]1C[C@@H]2C[C@H](O)CC(CC(=O)O[C@@H](C=CCC(C)C)C[C@@H]3CC[C@H](C)[C@@H](C1)O3)O2,0.318,-0.454 (inactive),0.883 (inactive),2.64 (inactive),0.405 (inactive),0.645,-0.0494,0.778,0.183,1.02,-0.55 (inactive),-0.104,0.818 (inactive),0.41 (inactive),0.773 (inactive),-0.0957 (inactive),-0.254,-1.17 (inactive),0.226 (inactive),1.2
C[C@H]1CC[C@H]2C(=O)N[C@H](Cc3ccccc3)C(=O)N2[C@@H]1c1ccccc1,0.132,0.21 (inactive),0.108 (inactive),-0.072 (inactive),0.901 (inactive),0.119,-0.233,0.345,0.52,0.401,0.584 (inactive),-0.108,-0.189 (inactive),0.405 (inactive),-0.304 (inactive),0.294 (inactive),-0.0623,0.727 (inactive),-0.32 (inactive),-0.119
